Experimental data taken from PubChem BioAssay AID1259421 (Broad Institute, 2018).
Several values for one entry are separate records, joined by “and”; a condition that tells them apart may be missing. Identical values can stand only once. The campaign covered roughly 6,400 compounds. About 610 (9.5%) were called active. No stated cut-off is given here; in the data, active means activity change below about -70%; inconclusive means no clear call, values can overlap the other calls; inactive means above that. The sample as a whole holds a higher share of actives than the screen did. The source holds several records for some structures; these can differ, active in one and inactive in another.

assay: T. gondii ME49Luc in HeLa cells, luciferase assay, 72 h, no IFN-y (AID 1259421); conditions: stronger effect = lower value, concentration not given here

Q: For `C[C@H](CCC(=O)O)[C@H]1CCC2C3C(=O)CC4CC(=O)CC[C@]4(C)C3CC(=O)[C@@]21C` (stereo partly drawn), which activity change, negative = inhibition is on record?
A: 8.53% (inactive) and 10.4% (inactive)

Q: Which activity change, negative = inhibition does the source give for `CC(C)(C)n1nc(-c2cccc3ccccc23)c2c(N)ncnc21` here?
A: -64.8% (inactive) and -76.3% (active)

Q: Which activity change, negative = inhibition does the source give for `NS(=O)(=O)c1ccc(N=Cc2c(O)[nH]c3ccccc23)cc1` here?
A: 13.4% (inactive)

Q: Which activity change, negative = inhibition does the source give for `COC(=O)C[C@H]1C(C)(C)C(=O)[C@@H]2CC3=C(CC[C@]4(C)C3=CC(=O)O[C@H]4c3ccoc3)[C@@]1(C)C2=O` here?
A: 16.4% (inactive)

Q: Which activity change, negative = inhibition does the source give for `CC(C)C[C@@H](C(=O)N[C@H](C(=O)OC1CCCC1)c1ccccc1)[C@H](O)C(=O)NO` here?
A: -91.3% (active)

Q: With `NC(=O)/N=N/C(N)=O` as the compound, how does the activity change, negative = inhibition read?
A: 7.42% (inactive)

Q: With `Cc1cccc(C)c1NC(=O)/N=C1/CCCN1C` as the compound, how does the activity change, negative = inhibition read?
A: 6.63% (inactive)

Q: With `CCCCC(CC)CN=C(N)NC(N)=NCCCCCCN=C(N)NC(N)=NCC(CC)CCCC` (stereo not drawn) as the compound, how does the activity change, negative = inhibition read?
A: -87.6% (active)

Q: For `Cc1ccc(/C=C2\C(=O)C3(C)CCC2C3(C)C)cc1` (stereo not drawn), which activity change, negative = inhibition is on record?
A: 2.27% (inactive)

Q: Which activity change, negative = inhibition does the source give for `COc1ccc2c(c1)c1c3n2CCN(C)C3=NCC1` here?
A: 14.7% (inactive)

Q: For `C=C1/C(=C\C=C2/CCC[C@]3(C)[C@@H]([C@H](C)CCCC(C)(C)O)CC[C@@H]23)C[C@@H](O)C[C@@H]1O`, which activity change, negative = inhibition is on record?
A: -69.8% (inactive) and 11.1% (inactive)

Q: For `CC(=O)OCC(=O)[C@H]1CCC2C3CC=C4C[C@@H](O)CC[C@]4(C)C3CC[C@@]21C` (stereo partly drawn), which activity change, negative = inhibition is on record?
A: 7.77% (inactive)

Q: Which activity change, negative = inhibition does the source give for `Nc1c(Br)cc(Br)cc1CNC1CCC(O)CC1` (stereo not drawn) here?
A: 2.89% (inactive) and 3.02% (inactive)

Q: For `O=C1CC[C@@H](C(=O)O)N1`, which activity change, negative = inhibition is on record?
A: 4.43% (inactive)

Q: Which activity change, negative = inhibition does the source give for `CCCCC[C@@H](O)[C@H]1C(=O)O[C@H](C)[C@@H](O)/C=C/C=C/C=C/C=C/C=C(\C)[C@@H](O)C[C@H](O)C[C@H](O)C[C@H](O)C[C@H](O)C[C@H](O)C[C@@H]1O` here?
A: 2.49% (inactive)

Q: With `Nc1nc(Cl)nc2c1ncn2[C@H]1C[C@H](O)[C@@H](CO)O1` as the compound, how does the activity change, negative = inhibition read?
A: -37.2% (inactive)

Q: For `C=CC(C)(O)CCC=C(C)C` (stereo not drawn), which activity change, negative = inhibition is on record?
A: 11.3% (inactive)

Q: Which activity change, negative = inhibition does the source give for `CN1CCN(C(=O)C2C3CCC(O3)C2C(=O)O)CC1` (stereo not drawn) here?
A: 3.27% (inactive)

Q: Which activity change, negative = inhibition does the source give for `C=CC(=O)Nc1cc2c(Nc3ccc(F)c(Cl)c3)ncnc2cc1OCCCN1CCOCC1` here?
A: -41.3% (inactive)

Q: With `O=c1cc(-c2ccc(O)cc2)oc2cc(O[C@@H]3O[C@H](CO)[C@@H](O)[C@H](O)[C@H]3O[C@@H]3OC[C@](O)(CO)[C@H]3O)cc(O)c12` as the compound, how does the activity change, negative = inhibition read?
A: -2.43% (inactive)

Q: With `COc1cc2oc3cc(OC)c(OC)c(CC=C(C)C)c3c(=O)c2c(O)c1CC=C(C)C` as the compound, how does the activity change, negative = inhibition read?
A: 7.82% (inactive)

Q: For `Nc1nccc(Oc2ccc(NC(=O)c3c[nH]cc(-c4ccc(F)cc4)c3=O)cc2F)c1Cl`, which activity change, negative = inhibition is on record?
A: -76.8% (active)

Q: For `CC(C)(c1ccc(O)cc1)c1ccc(O)cc1`, which activity change, negative = inhibition is on record?
A: 6.99% (inactive)

Q: Which activity change, negative = inhibition does the source give for `O=C(O)c1ccc(NC2OC(CO)C(O)C(O)C2O)cc1` (stereo not drawn) here?
A: 4.39% (inactive)

Q: For `O=C(/C=C/c1ccc(O)c(O)c1)OC(Cc1ccc(O)c(O)c1)C(=O)O` (stereo not drawn), which activity change, negative = inhibition is on record?
A: 2.52% (inactive)

Q: Which activity change, negative = inhibition does the source give for `Cc1cc(C(C)(C)CC(C)(C)C)ccc1OCCOCC[N+](C)(C)Cc1ccccc1` here?
A: -1.86% (inactive)

Q: Which activity change, negative = inhibition does the source give for `COc1cc2c(cc1OC)CC(=O)N(CCCN(C)C[C@@H]1Cc3cc(OC)c(OC)cc31)CC2` here?
A: 13.9% (inactive)

Q: Which activity change, negative = inhibition does the source give for `CCC[C@@H]1C[C@@H](C(=O)N[C@H]([C@H]2O[C@H](SC)[C@H](O)[C@@H](O)[C@H]2O)[C@H](C)O)N(C)C1` here?
A: -17.1% (inactive)

Q: For `COc1ccc(CN(CCN(C)C)c2ncccn2)cc1`, which activity change, negative = inhibition is on record?
A: 10.1% (inactive) and 11.2% (inactive)

Q: Which activity change, negative = inhibition does the source give for `COC(=O)[C@]12CCC(C)(C)C[C@@H]1[C@@H]1C(=O)C=C3[C@]4(C)C=C(C#N)C(=O)C(C)(C)[C@@H]4CC[C@@]3(C)[C@]1(C)CC2` here?
A: -87.4% (active)

Q: Which activity change, negative = inhibition does the source give for `N[C@H](C(=O)O)[C@@H]1CC(Cl)=NO1` here?
A: -72.2% (active)

Q: For `COc1cc2ncnc(Nc3ccc(F)c(Cl)c3)c2cc1OCCCN1CCOCC1`, which activity change, negative = inhibition is on record?
A: 15.9% (inactive)

Q: For `CC(=O)N[C@H](Cc1c[nH]c2ccccc12)C(=O)OCc1cc(C(F)(F)F)cc(C(F)(F)F)c1`, which activity change, negative = inhibition is on record?
A: 6.34% (inactive)
